# Results filed as inconclusive are left out. Entries that show only a call come without a potency. Active and inactive are the calls of the source. Calls follow the shape of the dose curve; as a rule, active = well fitted curve in the direction sought with a large enough effect; inconclusive = small, poorly fitted or top-dose-only effect, or another doubt; inactive = no such curve, though single readings can be large or run the other way.
# Test system: NanoLuc luciferase (engineered Oplophorus gracilirostris luciferase)
# Experiment: Confirmatory Nanoluciferase (NLuc) qHTS assay for identification of artifact compounds.
# Settings: secreted NLuc in S16 cell medium, luminescence, 5 min; series mostly up to 39 µM
# Text: PI: Alexander Tropsha Ph.D. UNC Eshelman School of Pharmacy University of North Carolina, Chapel Hill, North Carolina Hits from high-throughput screening (HTS) of chemical libraries are often false positives due to their interference with the assay detection technology. In response to this problem, we generated the largest publicly available library of chemical liabilities and developed a free webtool to predict HTS artifacts, both of which are described herein. More specifically, we generated, curated, and integrated HTS datasets for thiol reactivity, redox activity, and luciferase (firefly and nano) activity. Using these curated datasets, we developed and validated several Quantitative Structure-Interference Relationship (QSIR) models to predict nuisance behavior. […] These models were employed for virtual profiling of the National Center for Advancing Translational Science's (NCATS) in-house library, and 256 compounds for each assay were selected for the experimental validation of nuisance behavior. The BA for these external predictions ranged from 58 to 78% for compounds within the applicability domains of the models. […] The models developed in this study, along with aggregation models previously developed by our group (SCAM Detective) were implemented in "Liability Predictor," an online tool which may be used as part of chemical library design or for triaging HTS hits. Both the models and the curated datasets are publicly available at https://liability.mml.unc.edu/.
# PROTOCOL TABLE SEQUENCE No. (e.g., 1, 2, 3, etc.); PARAMETER (e.g., Cells, Incubation, Reagent, etc.); VALUE; DESCRIPTION. 1; Reagent; 2 uL; Nanoluciferase media. 2; Compounds and control; 16 nL; Kalypsis pin tool (Wako USA) equipped with a 1536-well pin head. 3; Incubation; 15 min. 4; Reagent; 2 uL; Luciferase enzyme. 5; Incubation; 5 min. 6; Detection; Luminescence, ViewLux microplate reader. NOTES (numbers refer to Sequence numbers above) 1. Medium was collected from the culture flasks of NLuc-expressing S16 cells (80% confluent) prior to cell plating, filtered through a 0.22um filter, and frozen at -20C prior to use. Media was diluted (1:55) and 2 uL was dispensed into all wells of a 1536-well assay plate (solid-bottom white plate; Greiner Bio One, Monroe, NC). 2. A Wako Pin-tool (Wako Automation, Richmond, VA) was used to transfer 16 nL of compounds (consisting of 7-plates in qHTS format, final concentration range 18.3 nM to 114 uM) or control Cilnidipine (final concentration range 623 nM to 80 uM). 3. 15 min. incubation at room temperature protected from light. 4. 2 uL of NLuc substrate (1:100 in Nano-Glo luciferase buffer; Nano-Glo luminescence assay, Promega, Madison, WI) was dispensed for a final assay volume of 4 uL. 5. Plates were centrifuged (121xg, 15 seconds) and incubated for 5 minutes. 6. Samples were read for luminescence on a ViewLux CCD imager (PerkinElmer). Data were normalized to no-enzyme (0% activity) and no-inhibitor (DMSO; 100%) controls and the resulting percent inhibition data were fitted to a 4-parameter Hill equation using NCATS in-house software.
# Potency is read from the fitted curve at half-maximal effect.
row,Structure (SMILES),Potency
1,C[C@H]1CC[C@@H]2[C@@H](C)[C@H]3C(CC4C5CC=C6CC(O[C@@H]7O[C@H](CO)C(O[C@@H]8O[C@@H](C)[C@H](O)[C@@H](O)[C@H]8O)[C@H](O)[C@H]7O[C@@H]7O[C@@H](C)[C@H](O)[C@@H](O)[C@H]7O)CC[C@]6(C)C5CC[C@@]43C)N2C1 (some centres undefined),inactive
2,O=P1(N(CCCl)CCCl)NC(OO)CCO1 (centres undefined),inactive
3,CC(=O)O[C@H]1C2[C@@H](OC(=O)Cc3ccccc3)[C@@H](C)C[C@]2(OC(C)=O)C(=O)/C(C)=C/[C@@H]2[C@H](CC[C@@]13CO3)C2(C)C (some centres undefined),inactive
4,C[C@@H]1C[C@@H]2[C@H]([C@H]3C=C(COC(=O)c4ccccc4)[C@@H](O)[C@]4(O)[C@@H](O)C(OC(=O)c5ccccc5)=C[C@@]14C3=O)C2(C)C,inactive
5,COc1cccc2c1C(=O)c1c(O)c3c(c(O)c1C2=O)CC(O)(C(C)=O)CC3OC1CC(NCc2ccc(CNC3CC(OC4CC(O)(C(C)=O)Cc5c(O)c6c(c(O)c54)C(=O)c4c(OC)cccc4C6=O)OC(C)C3O)cc2)C(O)C(C)O1 (centres undefined),15.4 µM (active)
6,CC(C)(O)[C@@H]1[C@H]2OC(=O)[C@@H]1[C@]1(O)C[C@H]3O[C@]34C(=O)O[C@H]2[C@]14C,inactive
7,COc1cc(=O)n2c(c1C(=O)N(C)Cc1nonc1C)CCN(C(=O)C1C(C)(C)C1(C)C)CC2,inactive
8,CC(=O)O[C@H]1[C@H]2[C@@H](OC(=O)Cc3ccccc3)[C@@H](C)C[C@]2(OC(C)=O)C(=O)/C(C)=C/[C@@H]2[C@H](CC[C@@]13CO3)C2(C)C,inactive
9,CC1=C[C@H]2[C@]3(O)C(C=C(CO)C[C@]2(O)C1=O)[C@@H]1C(C)(C)[C@]1(O)[C@H](O)[C@H]3C (some centres undefined),inactive
